{"source": "PubChem BioAssay (NCI)", "test_in_all_cases": "NCI-60 one-dose screen, 48 h (100 = growth as untreated, 0 = no growth, -100 = all killed)", "key": {"SK-MEL-2 melanoma": {"test_system": "SK-MEL-2 melanoma", "details": "10 µM unless noted"}, "EKVX NSCLC": {"test_system": "EKVX NSCLC", "details": "10 µM unless noted"}, "SN12C renal": {"test_system": "SN12C renal", "details": "10 µM unless noted"}, "UO-31 renal": {"test_system": "UO-31 renal", "details": "10 µM unless noted"}, "TK-10 renal": {"test_system": "TK-10 renal", "details": "10 µM unless noted"}, "CAKI-1 renal": {"test_system": "CAKI-1 renal", "details": "10 µM"}, "A498 renal": {"test_system": "A498 renal", "details": "10 µM unless noted"}, "CCRF-CEM leukemia": {"test_system": "CCRF-CEM leukemia", "details": "10 µM unless noted"}, "MOLT-4 leukemia": {"test_system": "MOLT-4 leukemia", "details": "10 µM unless noted"}, "ACHN renal": {"test_system": "ACHN renal", "details": "10 µM unless noted"}}, "note": "This is part of a sample that, as a whole, favours compounds with a hit. Of some 83,000 tested, about 20% had one in any assay.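 Single-dose data. Exposure time 48 hours. Values below 10 considered active.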 Unmarked numbers belong to inactive results. Activity calls are given as the source filed them."}
{"smiles": "NCCN1CCN(c2nc(-c3ccccc3)nc3nc(-c4ccccc4)oc23)CC1", "values": [{"measurement": "growth", "setting": "SK-MEL-2 melanoma", "value": 102, "unit": "%"}, {"measurement": "growth", "setting": "EKVX NSCLC", "value": "2% (active)"}, {"measurement": "growth", "setting": "SN12C renal", "value": "-79.4% (active)"}, {"measurement": "growth", "setting": "UO-31 renal", "value": "-89.2% (active)"}, {"measurement": "growth", "setting": "TK-10 renal", "value": "-28.7% (active)"}, {"measurement": "growth", "setting": "CAKI-1 renal", "value": "-90.1% (active)"}, {"measurement": "growth", "setting": "A498 renal", "value": 61.7, "unit": "%"}, {"measurement": "growth", "setting": "CCRF-CEM leukemia", "value": "1.25% (active)"}, {"measurement": "growth", "setting": "MOLT-4 leukemia", "value": "-0.256% (active)"}]}
{"smiles": "O=C(CSc1nnc(-c2ccc(Cl)cc2)n1-c1ccccc1)Nc1ccc(F)cc1", "values": [{"measurement": "growth", "setting": "SK-MEL-2 melanoma", "value": 111, "unit": "%"}, {"measurement": "growth", "setting": "EKVX NSCLC", "value": 90.6, "unit": "%"}, {"measurement": "growth", "setting": "SN12C renal", "value": 62.6, "unit": "%"}, {"measurement": "growth", "setting": "UO-31 renal", "value": 97.5, "unit": "%"}, {"measurement": "growth", "setting": "TK-10 renal", "value": 88.7, "unit": "%"}, {"measurement": "growth", "setting": "CAKI-1 renal", "value": 70.9, "unit": "%"}, {"measurement": "growth", "setting": "A498 renal", "value": 69.8, "unit": "%"}, {"measurement": "growth", "setting": "CCRF-CEM leukemia", "value": 91.8, "unit": "%"}, {"measurement": "growth", "setting": "MOLT-4 leukemia", "value": 103, "unit": "%"}]}
{"smiles": "CC[C@H](C)[C@H]1NC(=O)[C@@H]([C@H](O)C(C)C)NC(=O)[C@@H](C)N(C)C(=O)[C@H](C)N(C)C(=O)[C@H](CC(C)C)NC(=O)[C@H](CC(C)C)N(C)C(=O)[C@H](C)N(C)C1=O", "values": [{"measurement": "growth", "setting": "SK-MEL-2 melanoma", "value": "-27% (active)"}, {"measurement": "growth", "setting": "EKVX NSCLC", "value": "-4.22% (active)"}, {"measurement": "growth", "setting": "SN12C renal", "value": "2.49% (active)"}, {"measurement": "growth", "setting": "UO-31 renal", "value": "5.19% (active)"}, {"measurement": "growth", "setting": "TK-10 renal", "value": "1.97% (active)"}, {"measurement": "growth", "setting": "A498 renal", "value": "5.77% (active)"}, {"measurement": "growth", "setting": "CCRF-CEM leukemia", "value": "4.88% (active)"}, {"measurement": "growth", "setting": "MOLT-4 leukemia", "value": "1.68% (active)"}]}
{"smiles": "O=C(/C=C1\\C=CN(CCCCO)c2ccccc21)n1ccc2ccccc21", "values": [{"measurement": "growth", "setting": "SK-MEL-2 melanoma", "value": 101, "unit": "%"}, {"measurement": "growth", "setting": "EKVX NSCLC", "value": 89.6, "unit": "%"}, {"measurement": "growth", "setting": "SN12C renal", "value": 98.7, "unit": "%"}, {"measurement": "growth", "setting": "UO-31 renal", "value": 74.3, "unit": "%"}, {"measurement": "growth", "setting": "TK-10 renal", "value": 117, "unit": "%"}, {"measurement": "growth", "setting": "CAKI-1 renal", "value": 85.7, "unit": "%"}, {"measurement": "growth", "setting": "A498 renal", "value": 117, "unit": "%"}, {"measurement": "growth", "setting": "CCRF-CEM leukemia", "value": 102, "unit": "%"}, {"measurement": "growth", "setting": "MOLT-4 leukemia", "value": 102, "unit": "%"}]}
{"smiles": "O=C(CSc1nnc(-c2cccs2)n1-c1ccccc1)Nc1ccc(F)cc1", "values": [{"measurement": "growth", "setting": "SK-MEL-2 melanoma", "value": 110, "unit": "%"}, {"measurement": "growth", "setting": "EKVX NSCLC", "value": 90.9, "unit": "%"}, {"measurement": "growth", "setting": "SN12C renal", "value": 95.5, "unit": "%"}, {"measurement": "growth", "setting": "UO-31 renal", "value": 59.1, "unit": "%"}, {"measurement": "growth", "setting": "TK-10 renal", "value": 108, "unit": "%"}, {"measurement": "growth", "setting": "CAKI-1 renal", "value": 87.3, "unit": "%"}, {"measurement": "growth", "setting": "A498 renal", "value": 84.7, "unit": "%"}, {"measurement": "growth", "setting": "MOLT-4 leukemia", "value": 85.6, "unit": "%"}]}
{"smiles": "C#C[C@]1(O)CC[C@H]2[C@@H]3CC=C4c5sc(C6CC6)nc5CC[C@]4(C)[C@H]3CC[C@@]21C", "values": [{"measurement": "growth", "setting": "SK-MEL-2 melanoma", "value": 90, "unit": "%"}, {"measurement": "growth", "setting": "EKVX NSCLC", "value": 80.1, "unit": "%"}, {"measurement": "growth", "setting": "SN12C renal", "value": 86.1, "unit": "%"}, {"measurement": "growth", "setting": "UO-31 renal", "value": 68.8, "unit": "%"}, {"measurement": "growth", "setting": "TK-10 renal", "value": 124, "unit": "%"}, {"measurement": "growth", "setting": "CAKI-1 renal", "value": 79.6, "unit": "%"}, {"measurement": "growth", "setting": "A498 renal", "value": 99.9, "unit": "%"}, {"measurement": "growth", "setting": "CCRF-CEM leukemia", "value": 58.7, "unit": "%"}, {"measurement": "growth", "setting": "MOLT-4 leukemia", "value": 46.8, "unit": "%"}]}
{"smiles": "O=C1c2c(O)cc(O)cc2O[C@@H](c2ccc(O)cc2)[C@@H]1c1c(O)cc(O)c2c(=O)cc(-c3ccc(O)c(O)c3)oc12", "values": [{"measurement": "growth", "setting": "SK-MEL-2 melanoma", "value": 117, "unit": "%"}, {"measurement": "growth", "setting": "EKVX NSCLC", "value": 91.9, "unit": "%"}, {"measurement": "growth", "setting": "SN12C renal", "value": 105, "unit": "%"}, {"measurement": "growth", "setting": "UO-31 renal", "value": 97.3, "unit": "%"}, {"measurement": "growth", "setting": "ACHN renal", "value": 85, "unit": "%"}, {"measurement": "growth", "setting": "A498 renal", "value": 120, "unit": "%"}, {"measurement": "growth", "setting": "CCRF-CEM leukemia", "value": 114, "unit": "%"}, {"measurement": "growth", "setting": "MOLT-4 leukemia", "value": 121, "unit": "%"}]}
{"smiles": "O=S(=O)(NC1CC2CCC1C2)c1ccc2c(c1)C(=NO)c1cc(S(=O)(=O)NC3CC4CCC3C4)ccc1-2", "note": "(centres undefined)", "values": [{"measurement": "growth", "setting": "SK-MEL-2 melanoma", "value": 98.1, "unit": "%"}, {"measurement": "growth", "setting": "SN12C renal", "value": 34.6, "unit": "%"}, {"measurement": "growth", "setting": "UO-31 renal", "value": "-93% (active)"}, {"measurement": "growth", "setting": "TK-10 renal", "value": 95.6, "unit": "%"}, {"measurement": "growth", "setting": "CAKI-1 renal", "value": "-97.5% (active)"}, {"measurement": "growth", "setting": "A498 renal", "value": 89.4, "unit": "%"}, {"measurement": "growth", "setting": "CCRF-CEM leukemia", "value": "-18.8% (active)"}, {"measurement": "growth", "setting": "MOLT-4 leukemia", "value": 47.1, "unit": "%"}]}
{"smiles": "COc1cc2c3c(n(CCCN4CCCCC4)c(=O)c2cc1OC)-c1cc2c(cc1C3=O)OCO2", "values": [{"measurement": "growth", "setting": "EKVX NSCLC", "value": "-56.2% (active)"}, {"measurement": "growth", "setting": "SN12C renal", "value": "-72.1% (active)"}, {"measurement": "growth", "setting": "UO-31 renal", "value": "-89.3% (active)"}, {"measurement": "growth", "setting": "TK-10 renal", "value": "-87.2% (active)"}, {"measurement": "growth", "setting": "ACHN renal", "value": "-96.7% (active)"}, {"measurement": "growth", "setting": "CAKI-1 renal", "value": "-82.9% (active)"}, {"measurement": "growth", "setting": "A498 renal", "value": 70.9, "unit": "%"}, {"measurement": "growth", "setting": "CCRF-CEM leukemia", "value": "-11.6% (active)"}]}
{"smiles": "CCN1C(=O)N(CC)C2SC(N/N=C/c3ccccc3)=NC21", "note": "(centres undefined)", "values": [{"measurement": "growth", "setting": "SK-MEL-2 melanoma", "value": "9.45% (active)"}, {"measurement": "growth", "setting": "SN12C renal", "value": 34.4, "unit": "%"}, {"measurement": "growth", "setting": "UO-31 renal", "value": 54.6, "unit": "%"}, {"measurement": "growth", "setting": "TK-10 renal", "value": 81.3, "unit": "%"}, {"measurement": "growth", "setting": "ACHN renal", "value": 36, "unit": "%"}, {"measurement": "growth", "setting": "CAKI-1 renal", "value": 40.1, "unit": "%"}, {"measurement": "growth", "setting": "A498 renal", "value": "-19.2% (active)"}, {"measurement": "growth", "setting": "CCRF-CEM leukemia", "value": 16.7, "unit": "%"}, {"measurement": "growth", "setting": "MOLT-4 leukemia", "value": 21.4, "unit": "%"}]}
{"smiles": "C=C1C(=O)O[C@@H]2C[C@@H](C)[C@H](OC)CC(=O)[C@](C)(OC(C)=O)C[C@H](OC(=O)/C(C)=C\\C)[C@@H]12", "values": [{"measurement": "growth", "setting": "SK-MEL-2 melanoma", "value": 87.5, "unit": "%"}, {"measurement": "growth", "setting": "EKVX NSCLC", "value": 83.9, "unit": "%"}, {"measurement": "growth", "setting": "UO-31 renal", "value": 72.4, "unit": "%"}, {"measurement": "growth", "setting": "TK-10 renal", "value": 55.9, "unit": "%"}, {"measurement": "growth", "setting": "ACHN renal", "value": "5.58% (active)"}, {"measurement": "growth", "setting": "CAKI-1 renal", "value": 41.3, "unit": "%"}, {"measurement": "growth", "setting": "A498 renal", "value": 150, "unit": "%"}, {"measurement": "growth", "setting": "CCRF-CEM leukemia", "value": "-12.7% (active)"}, {"measurement": "growth", "setting": "MOLT-4 leukemia", "value": 38.1, "unit": "%"}]}
